Most compounds without a hit are left out; they make up all but 3.2% or so of the library.
UGM FP inh: M. tuberculosis UGM enzyme inhibitors, primary screen, biochemical, fluorescence polarization, single point. purified UGM, fluorescence polarization probe displacement. inhibition, % at 10 µM. hit rate 0.06% among 320,000; in the data active means inhibition above about 10%, passing the limit was not always enough
PriA SSB inh: inhibitors of Klebsiella pneumoniae PriA binding to SSB C-terminal tail, primary screen, biochemical, AlphaScreen. PriA–SSB C-terminal tail interaction (Klebsiella pneumoniae). hit rate 0.6% among 430,000. inhibition, % at 33 µM. AlphaScreen SSBct-PriA binding, biotinylated peptide; in the data active means inhibition mostly above about 37%, no sharp cut-off; inactive means mostly below about 20%;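 further: plate controls were negative control peptide for no effect and reference peptide for full effect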
Mtb betalactam: beta-lactam sensitization of Mtb H37Rv, H37Rv | M. tuberculosis H37Rv growth with meropenem, percent inhibition | inhibition, % at 25 µM | hit rate 0.27% among 330,000; call rule not given here;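 further: growth measured after seven days incubation then overnight dye step; 0% = bacteria only wells and 100% = bacteria with antibiotic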
Rv3671c inh: Rv3671c serine protease inhibitors, primary screen, biochemical, fluorescence polarization, M. tuberculosis H37Rv; P9WHR9; inhibition, % at 5.96 µM; hit rate 0.048% among 320,000; in the data active means inhibition above about 38%;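 further: extracellular domain of Rv3671c used as enzyme; 0% = enzyme with DMSO and 100% = no enzyme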
Target sequence (P9WHR9 whole entry, looked up, the tested form may be a part): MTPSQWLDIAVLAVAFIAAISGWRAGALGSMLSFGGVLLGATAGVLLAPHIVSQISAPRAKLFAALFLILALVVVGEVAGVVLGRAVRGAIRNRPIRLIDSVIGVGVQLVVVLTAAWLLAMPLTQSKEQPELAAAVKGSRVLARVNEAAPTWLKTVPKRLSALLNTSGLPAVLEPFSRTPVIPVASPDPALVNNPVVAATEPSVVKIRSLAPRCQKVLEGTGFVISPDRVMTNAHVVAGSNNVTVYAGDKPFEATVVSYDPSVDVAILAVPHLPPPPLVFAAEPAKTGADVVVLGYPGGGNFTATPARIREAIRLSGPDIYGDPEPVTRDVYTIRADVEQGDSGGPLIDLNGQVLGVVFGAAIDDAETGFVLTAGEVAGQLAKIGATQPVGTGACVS
GDH-TPI counter-1: GDH-TPI coupling enzyme inhibitors, primary screen, artefact control for M. tuberculosis FBA inhibitor project, biochemical, absorbance, full deck | inhibition, % at 4.8 µM | hit rate 1.2% among 360,000 | GDH-TPI coupled enzyme counterscreen, NADH absorbance; in the data active means inhibition above about 30%;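 further: 0% = DMSO wells and 100% = wells lacking the enzyme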
FBA Mtb inh: Mtb FBA enzyme inhibitors, primary screen, biochemical, fluorescence, strain H37Rv. hit rate 2.3% among 360,000. Fructose-bisphosphate aldolase (Mycobacterium tuberculosis (strain ATCC 25618 / H37Rv)), …. AID 588726, 2011. purified M. tuberculosis FBA, fluorescence read-out. inhibition, % at 1 µM;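 further: 0% = vehicle and 100% = reference inhibitor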
Mtb FBA inh conf: M. tuberculosis aldolase blockers, biochemical, fluorescence, strain H37Rv, confirmation; shares compounds with FBA Mtb inh; purified M. tuberculosis FBA, fluorescence read-out; inhibition, % at 1 µM; hit rate 78% among 5,600;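 further: 0% = vehicle wells and 100% = reference inhibitor wells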
GDH-TPI counter-2: GDH-TPI coupling enzyme inhibitors, artefact control for M. tuberculosis FBA inhibitor project, biochemical, fluorescence, high throughput; shares compounds with FBA Mtb inh; GDH-TPI coupled enzyme counterscreen; inhibition, % at 1 µM; hit rate 81% among 5,600; AID 652141, 2013; in the data active means inhibition above about 10%
GDH-TPI dose: GDH-TPI coupling enzyme inhibitors, dose response, artefact control for M. tuberculosis FBA inhibitor project, biochemical, fluorescence, IC50 | shares compounds with FBA Mtb inh | GDH-TPI coupled enzyme assay, artifact counterscreen | IC50, µM | hit rate 79% among 170 | AID 652145, 2013; call rule not given here
An asterisk follows results filed as active; x = not tested or not shown; + = active, no number. Unless noted, no stated cut-off is given here; in the data, active means inhibition above about 27%; inactive means the rest.

SMILES	UGM FP inh	PriA SSB inh	Mtb betalactam	Rv3671c inh	GDH-TPI counter-1	FBA Mtb inh	Mtb FBA inh conf	GDH-TPI counter-2	others
CC(C)NC(=O)Nc1cccc2c1O[C@H](CN(C)S(=O)(=O)c1ccccc1)[C@@H](C)CN([C@H](C)CO)C2=O	7	0	-1	-3	1	39*	59*	61*
Cc1ccc(S(=O)(=O)NCC[C@H](O)C2CCOCC2)cc1Cl	x	-16	x	x	x	x	x	x
O=C(c1ccc(Cl)c(Cl)c1)c1cnc(Nc2ccccc2)s1	0	-6	-9	-5	10	4	x	x
O=c1[nH]c2cc3c(cc2cc1CN(CCc1ccccc1)Cc1nnnn1CC1CCCO1)OCO3 (stereo not drawn)	-1	-16	10	3	26	30*	12	17*
CCOc1ccc2oc(C(=O)OCC(=O)N3C(C)CCCC3C)c(C)c2c1 (stereo not drawn)	-2	2	41	-9	6	48*	91*	87*
NC(=N\N=Cc1ccccc1)/C(N)=N/N=Cc1ccccc1	x	x	x	x	24	-1	x	x
Nc1cc(C(=O)O)ccc1Nc1ccccc1	0	2	39	-19	8	91*	126*	113*
COC(=O)C1=CN(c2ccc(F)cc2)C=C(C(=O)OC)C1c1cccc(Br)c1	0	-17	0	x	0	18	x	x
COC(=O)C1=CN(CC2CCCO2)C=C(C(=O)OC)C1c1cc(OC)c(OC)c(OC)c1 (stereo not drawn)	0	-8	-9	-5	18	52*	0	-5
Cc1ccc2nc(NC(=O)CSc3c(-c4ccccc4)[nH]c4ccccc34)sc2c1	x	-5	x	x	x	x	x	x
Cc1ccc2[nH]c(C(=O)NCCN3CCCC3)cc2c1	0	13	-1	-4	10	41*	76*	63*
CCO[C@@H]1c2c(ccc3ccc(=O)oc23)OC(C)(C)[C@H]1O	-1	-11	0	5	17	56*	21	8	GDH-TPI dose=2.9*
Cc1cc(NCCO)c2cc(O)ccc2n1	-1	-32	1	5	15	90*	105*	127*
CCC1C(=O)n2nc(-c3ccccc3)cc2N=C1C (stereo not drawn)	0	-4	7	-10	8	40*	+	145*
COc1ccc(CCn2c(-c3ccco3)nc3nc4ccccc4nc32)cc1	3	-15	-5	-1	21	3	x	x
Cn1cccc1C(CNC(=O)C(=O)NCCN1CCOCC1)N1CCCC1 (stereo not drawn)	x	-21	x	x	x	x	x	x
CCOc1ccc(S(=O)(=O)Nc2ccc3c(c2)N(C(=O)C2CCCC2)CC3)cc1F	x	12	x	x	x	x	x	x
Cc1oc2c(CN3CCCC3)c(O)ccc2c(=O)c1-c1ccc(Br)cc1	-1	-12	6	-3	7	89*	+	+
CC(=O)n1cc(C=NNC(=O)c2cccc(O)c2)c2ccccc21	x	1	x	x	x	x	x	x
CCOC(=O)N1CCC(NC(=O)Cc2csc(Nc3cccc(Cl)c3)n2)CC1	x	-2	x	x	x	x	x	x
O=C(Cc1ccc(Cl)s1)Nc1cccc(-c2nc3ccccc3s2)c1	x	0	x	x	x	x	x	x
O=C(CN1CCCCCCC1)NN=Cc1ccc([N+](=O)[O-])o1	x	-11	x	x	x	x	x	x
CSCC[C@](C)(O)CNS(=O)(=O)c1ccccc1Br	x	-14	x	x	x	x	x	x
O=[N+]([O-])c1ccc(O)c(C=Nn2c(CO)nc3ccccc32)c1	x	7	x	x	x	x	x	x
COC(=O)C1C(O)=C(C=NC2CCCCC2)C(=O)CC1(C)C (stereo not drawn)	1	-3	-2	7	-2	28*	147*	115*
SMILES	UGM FP inh	PriA SSB inh	Mtb betalactam	Rv3671c inh	GDH-TPI counter-1	FBA Mtb inh	Mtb FBA inh conf	GDH-TPI counter-2	others
COc1ccccc1CNC(=O)CSc1ccc(-c2ccco2)nn1	x	-30	x	x	x	x	x	x
COc1cc(/C=C/C(=O)N2CCN(c3ccccn3)CC2)cc(OC)c1OC	3	-13	4	1	-6	1	x	x
COc1ccc2nc(-c3ccc(NC(=O)NCc4ccccc4)cc3)cn2n1	x	1	x	x	x	x	x	x
Nc1cc(Cl)ccc1C(=O)OCC(=O)NC1CCS(=O)(=O)C1 (stereo not drawn)	-1	-22	-6	0	12	52*	170*	158*
O=C(O)c1ccc2c(c1)-c1nc3ccccc3n1C2=O	5	3	8	-2	-1	51*	44*	36*
Cn1c(=O)c2cc(NC(=S)NC3CC3)ccc2n1Cc1ccccc1	x	x	x	x	3	41*	7	-1
CCC(=O)Nc1c(C#N)c2nc3ccccc3nc2n1-c1ccccc1C	-1	-12	-6	-7	9	36*	76*	64*
CC1(C)Cc2c(c(N3CCCC3)nc3sc(C(=O)Nc4ccccc4)c(N)c23)CO1	-4	0	5	10	29	34*	+	+
CCc1ccc2[nH]c3nc(NN=Cc4cccc(O)c4)nnc3c2c1	x	-11	x	x	x	x	x	x
CCOC(=O)C1CCN(C(=O)COC(=O)c2oc3ccc(OC)cc3c2C)CC1	x	-4	1	5	-6	40*	86*	47*
CC(=O)Nc1ccc2c(c1)nc1n2CCN(C(C)c2ccccc2)C1 (stereo not drawn)	2	3	-2	-5	1	69*	83*	72*
CNC(=O)C(C#N)(Cc1cc(C(C)=O)ccc1OC)Cc1cc(C(C)=O)ccc1OC	-1	1	-4	2	4	37*	1	-4
CCCc1cc(=O)oc2cc(OCc3nn[nH]n3)ccc12	1	-1	-2	-2	15	34*	57*	36*
